In PubChem BioAssay AID651813 (National Center for Advancing Translational Sciences (NCATS), 2012):
In all, about 2,100 compounds went through this assay and about 1,100 (52%) were called active. Another 27% or so got no clear call; they are omitted. The call rests on the fitted dose curve; in most records, active means well fitted inhibition curve with a large enough effect; inconclusive means small, poorly fitted or top-dose-only effect; inactive means no such curve, though single readings can be large or run the other way. The set was probably picked from earlier hits. The list shows a part of the results.

molecular target: DNA dC->dU-editing enzyme APOBEC-3G (Homo sapiens) (UniProt Q9HC16); test: qHTS for inhibitors of Vif-A3G interactions: Cherry picks counterscreen; settings: HeLa A3G-eYFP + Vif (tagged APOBEC3G with the HIV-1 protein that degrades it), eYFP fluorescence, 24 h;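 further: hits raise yellow fluorescence by blocking Vif-driven A3G-eYFP degradation; nearly all actives have a fitted effect of over 70% in size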;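 on max response: max response given as percent of control signal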
In short: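 HeLa cells stably expressing A3G-eYFP and Vif were treated for 24 h at 37 deg C with compounds at several concentrations; yellow fluorescence (Ex 488 nm, Em 500-530 nm) read by Acumen Explorer, MG132 as positive control.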
Potency means the concentration at half of the fitted maximal effect.

DNA dC->dU-editing enzyme APOBEC-3G (Homo sapiens), sequence (Q9HC16 whole entry, looked up): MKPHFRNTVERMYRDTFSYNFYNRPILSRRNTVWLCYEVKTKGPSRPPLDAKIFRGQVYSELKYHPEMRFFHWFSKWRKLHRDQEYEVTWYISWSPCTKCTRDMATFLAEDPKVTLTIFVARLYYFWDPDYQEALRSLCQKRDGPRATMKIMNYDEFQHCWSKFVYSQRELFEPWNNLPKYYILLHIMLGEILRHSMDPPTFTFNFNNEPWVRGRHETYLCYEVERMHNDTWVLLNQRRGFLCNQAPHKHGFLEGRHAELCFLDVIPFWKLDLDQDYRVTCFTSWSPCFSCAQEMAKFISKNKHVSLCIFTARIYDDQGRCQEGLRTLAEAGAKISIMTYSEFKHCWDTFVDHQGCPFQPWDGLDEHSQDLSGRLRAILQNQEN

| Compound | Potency | max response |
| --- | --- | --- |
| OCCCn1c(C2CCCN2c2nc(-c3ccc(F)cc3)cs2)nc2cc(Cl)c(N3CCCCC3)cc21 (centres undefined) | 16.4 µM (active) |  |
| CCOc1ccccc1C(=O)Nc1c(C(=O)Nc2ccc(F)cc2)oc2ccccc12 | 2.06 µM (active) |  |
| O=C(NC1CCCCC1)c1cccc2c1C(=O)c1ccc(N3CCC(Cc4ccccc4)CC3)cc1S2(=O)=O | 15.8 µM (active) |  |
| N#CC(C(=S)Nc1ccccc1)c1nc2ccccc2[nH]1 (centres undefined) |  | -4.48% (inactive) |
| CCOC(=O)c1cc2n(c1N)-c1ccccc1C2=O |  | -28.5% (inactive) |
| CC1=Nc2ccc(C)cc2/C1=C/c1c(N)n2oc(C)cc2nc1=O | 16.4 µM (active) |  |
| Cc1ccc2[nH]c(C)c(/C=C/c3cc[n+](C)cc3)c2c1 | 0.627 µM (active) |  |
| CCc1cc[n+](-c2nc3ccccc3nc2[N-]S(=O)(=O)c2ccc(Br)s2)cc1 | 23.1 µM (active) |  |
| O=C(N/N=C/c1c[nH]c2ccccc12)C1COc2ccccc2O1 (centres undefined) | 14 µM (active) |  |
| COc1ccccc1Nc1cc2cc(Br)ccc2c(=O)[nH]1 | 15.8 µM (active) |  |
| COc1ccc(-c2nc3cnccn3c2NC2CCCCC2)cc1-c1cccc(Cl)c1 |  | -10.6% (inactive) |
| Cc1cc2nc3c(=O)n(Cc4ccccc4)c(=O)[nH]c3nc2cc1N | 6.27 µM (active) |  |
| COc1ccc(Nc2nc3cc(C)ccc3cc2C#N)cc1 | 18.4 µM (active) |  |
| COc1cccc(/C=N/n2c(C3CCCCC3)n[nH]c2=S)c1O |  | 12.3% (inactive) |
| O=C1c2ccccc2-c2onc3c(N4CCN(C5CCCCC5)CC4)cc(NCCO)c1c23 | 2.59 µM (active) |  |
| CCN(C)c1ccc(/C=N\n2nnnc2N)cc1 | 5.59 µM (active) |  |
| Cc1noc(C)c1COc1cccc(C(=O)OCC(=O)N2CC(=O)Nc3ccccc32)c1 | 5.59 µM (active) |  |
| CCc1cccc2cc3c(N)c(C(=O)Nc4ccc(S(=O)(=O)N5CCCC5)cc4)sc3nc12 | 5.59 µM (active) |  |
| COC(=O)C1CCC(=O)N1C(c1ccc(OC)cc1)c1cc(OC)c(OC)c(OC)c1 (centres undefined) | 0.559 µM (active) |  |
| C/C(=N/Nc1ccc([N+](=O)[O-])cc1)c1c[nH]c2ccccc12 | 18.4 µM (active) |  |
| CCN1/C(=C/c2cc[n+](C)cc2)C=Cc2cc(C)ccc21 | 23.1 µM (active) |  |
| Cc1ccc2ccc3cc(C(=O)Nc4ccc(C)c(F)c4)nc3c2[nH]1 |  | -25.1% (inactive) |
| CCOC(=O)C(C)Oc1cccc2c(=O)n(CC(=O)NCc3ccco3)ccc12 (centres undefined) | 1.4 µM (active) |  |
| COc1ccc(C(=O)/C=C/Nc2ccc([N+](=O)[O-])cc2C)c(OC)c1 | 23.1 µM (active) |  |
